Molecules are shown by their SMILES. Values joined by “and” are separate entries in the source; they are usually repeats but may differ in a detail not shown here. Equal values may be shown once. The panel holds about 83,000 compounds, 20% with a hit somewhere; the sample as a whole holds those more often.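 Compound tested at a single concentration for 48 hours in 96-well plates; a percent growth value below 10 was scored as active.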 Active and inactive are the calls of the source.

Some test systems named below: T-47D breast; BT-549 breast; MDA-MB-435 melanoma; SW-620 colon; HCT-116 colon; HCC-2998 colon; KM12 colon; MCF7 breast.
Common to all, as to assay: NCI-60 one-dose screen, 48 h (100 = growth as untreated, 0 = no growth, -100 = all killed)
Settings in all cases: 10 µM unless noted

As for `CC(=O)Oc1cc(C(C)C)c(OCCN(C)C)cc1C`, the growth with T-47D breast is 90% (inactive) and 86.2% (inactive); with BT-549 breast, 119% (inactive) and 100% (inactive); in the test on MDA-MB-435 melanoma it was 99.2% (inactive) and 99.4% (inactive); with SW-620 colon it was 104% (inactive) and 100% (inactive); in the test with HCT-116 colon it was 107% (inactive) and 102% (inactive); with HCC-2998 colon it was 99.6% (inactive) and 113% (inactive). Further, the growth in the test on KM12 colon was 102% (inactive) and 110% (inactive).
Turning to `COC(=O)c1ccccc1Cl`, the growth in the test with T-47D breast is 94% (inactive); with BT-549 breast it was 98.4% (inactive); in the test with SW-620 colon, 103% (inactive); with MCF7 breast, 99.6% (inactive); in the test with HCT-116 colon, 100% (inactive); in the test with HCC-2998 colon, 105% (inactive). Also, in the test on KM12 colon, the growth is 101% (inactive).
Turning to `CCC(C)NC(=O)c1ccccc1C` (stereo not given), the growth is 94.3% (inactive) in the test on T-47D breast; 99.4% (inactive) in the test with BT-549 breast; 103% (inactive) in the test on MDA-MB-435 melanoma; 92.4% (inactive) with SW-620 colon; 90.7% (inactive) in the test on MCF7 breast; 98.3% (inactive) with HCT-116 colon. The growth in the test with KM12 colon was 101% (inactive).
As to `CCOC(=O)C(N)Cc1cc(I)c(O)c(I)c1` (stereo not given), the growth in the test with T-47D breast was 105% (inactive) and 111% (inactive); with BT-549 breast, 109% (inactive) and 98.5% (inactive); in the test on MDA-MB-435 melanoma, 105% (inactive) and 114% (inactive); with SW-620 colon, 104% (inactive); in the test with MCF7 breast it was 107% (inactive) and 103% (inactive); with HCT-116 colon it was 110% (inactive) and 95.3% (inactive). Moreover, in the test with KM12 colon, the growth was 107% (inactive).
For `N#Cc1c[nH]n2ccnc12`, the growth was 92.3% (inactive) with T-47D breast; 98.3% (inactive) in the test with BT-549 breast; 114% (inactive) in the test on MDA-MB-435 melanoma; 119% (inactive) in the test with SW-620 colon; 102% (inactive) in the test on MCF7 breast; 95.2% (inactive) in the test with HCT-116 colon. Also, the growth with KM12 colon is 109% (inactive).
On to `O=C(O)c1ccc2c3ccc(C(=O)O)c4c(C(=O)O)ccc(c5ccc(C(=O)O)c1c25)c43`, for which the growth in the test with T-47D breast was 97.2% (inactive); with BT-549 breast, 64.8% (inactive); in the test with MDA-MB-435 melanoma, 101% (inactive); with SW-620 colon, 97.5% (inactive); in the test with HCT-116 colon, 90.1% (inactive); in the test with KM12 colon, 100% (inactive).
Consider `CC(=O)Oc1ccc(C(c2ccc(OC(C)=O)cc2)c2ccccn2)cc1`, for which the growth in the test with T-47D breast was -15.1% (active) and -18.5% (active); in the test on BT-549 breast, -16.4% (active); in the test with MDA-MB-435 melanoma, 110% (inactive) and 103% (inactive); in the test with SW-620 colon, 104% (inactive) and 83.9% (inactive); in the test on HCT-116 colon, 88.6% (inactive) and 96% (inactive); in the test on HCC-2998 colon, 70.5% (inactive). Moreover, the growth in the test with KM12 colon was 80% (inactive) and 85% (inactive).
Regarding `Nc1nc(=S)c2[nH]cnc2[nH]1`, the growth in the test with T-47D breast is 12.3% (inactive) and 5.25% (active); with BT-549 breast it was 30.7% (inactive) and 19.5% (inactive); with MDA-MB-435 melanoma it was 12.3% (inactive) and 5.49% (active); in the test with SW-620 colon, 23.3% (inactive) and 15.9% (inactive); in the test with HCT-116 colon, 9.54% (active) and -8.26% (active); in the test with HCC-2998 colon, 6.28% (active). The growth in the test on KM12 colon is 10.1% (inactive) and 11.5% (inactive).
Take `COc1ccc(-n2[nH]c3c(cnc4ccccc43)c2=O)cc1`: the growth with T-47D breast was 88.3% (inactive); in the test on BT-549 breast, 90% (inactive) and 95.4% (inactive); in the test on MDA-MB-435 melanoma, 94.7% (inactive) and 97.3% (inactive); in the test with SW-620 colon it was 106% (inactive) and 103% (inactive); in the test with HCT-116 colon it was 90.5% (inactive) and 95.1% (inactive); in the test on KM12 colon it was 99.1% (inactive) and 97.7% (inactive).
As for `COC(=O)c1nc(=S)[nH]c(C(=O)OC)c1C(=O)c1ccc(OC)cc1`, the growth was 125% (inactive) with T-47D breast; 109% (inactive) in the test with BT-549 breast; 110% (inactive) in the test on MDA-MB-435 melanoma; 105% (inactive) with SW-620 colon; 93.6% (inactive) in the test on MCF7 breast; 115% (inactive) in the test with HCT-116 colon. Also, the growth in the test on KM12 colon was 103% (inactive).
For the compound `C(#CCN1CCOCC1)CCCN1CCOCC1`, the growth in the test on T-47D breast was 105% (inactive) and 101% (inactive); with BT-549 breast, 99.5% (inactive) and 53.3% (inactive); with MDA-MB-435 melanoma, 102% (inactive) and 101% (inactive); in the test with SW-620 colon it was 109% (inactive) and 106% (inactive); with HCT-116 colon it was 105% (inactive) and 107% (inactive); with KM12 colon, 105% (inactive) and 106% (inactive).
As for `COc1ccc(CCn2cnn3c(=O)c4ccccc4nc3c2=O)cc1OC`, the growth was 113% (inactive) and 103% (inactive) with T-47D breast; 91.4% (inactive) and 114% (inactive) with BT-549 breast; 103% (inactive) and 119% (inactive) in the test with MDA-MB-435 melanoma; 101% (inactive) and 112% (inactive) in the test with SW-620 colon; 99.4% (inactive) and 107% (inactive) in the test with HCT-116 colon; 104% (inactive) and 111% (inactive) in the test with HCC-2998 colon. In the test with KM12 colon, the growth was 94.4% (inactive) and 103% (inactive).
Regarding `COC(=O)C(Cc1cn(C(C)=O)c2ccccc12)P(=O)(OC)OC` (stereo not given), the growth in the test on T-47D breast was 105% (inactive); in the test on BT-549 breast, 105% (inactive); in the test with MDA-MB-435 melanoma, 99.5% (inactive); in the test with SW-620 colon it was 99.5% (inactive); with HCT-116 colon it was 96.4% (inactive); in the test on HCC-2998 colon, 103% (inactive). Further, in the test with KM12 colon, the growth was 99.2% (inactive).
`O=[N+]([O-])c1cccc(N=Cc2ccccc2)c1`: the growth in the test with T-47D breast was 103% (inactive); in the test with BT-549 breast, 101% (inactive); with SW-620 colon, 117% (inactive); with MCF7 breast it was 102% (inactive); in the test on HCT-116 colon, 103% (inactive); in the test with HCC-2998 colon, 103% (inactive). Also, in the test on KM12 colon, the growth is 112% (inactive).

Values taken from PubChem BioAssay (NCI).
